Assay in all cases: PBM; 200 nM protein, PBS
What all share (conditions): dsDNA, one strand shown

The target in assay [1] is HOXB9 (Homo sapiens, UniProt P17482 171-250, T197M).
In assay [2] the target is HOXC9 (Homo sapiens, UniProt P31274 178-260, K195R).
Assay [3] addresses HOXC10 (Homo sapiens, UniProt Q9NYD6 254-340).
The next assay has as its target ALX4 (Homo sapiens, UniProt Q9H161 200-286, Q225E).
Assay [4] concerns the target HOXB9 (Homo sapiens, UniProt P17482 171-250).
For assay [5], the target named is HOXC9 (Homo sapiens, UniProt P31274 178-260).
Assay [6] deals with HOXD13 (Homo sapiens, UniProt P35453 263-343, T313R).
Assay [7] concerns the target HOXC9 (Homo sapiens, UniProt P31274 178-260, R193K).
Assay [8] has as its target HOXD13 (Homo sapiens, UniProt P35453 263-343).
Assay [9] deals with HOXC10 (Homo sapiens, UniProt Q9NYD6 254-340, K271E).
Assay [10] has as its target HOXD13 (Homo sapiens, UniProt P35453 263-343, T313A).
Assay [11] deals with HOXB9 (Homo sapiens, UniProt P17482 171-250, R186Q).
Assay [12] concerns the target HOXC9 (Homo sapiens, UniProt P31274 178-260, R222W).
Assay [13] has as its target T1, SIX6 (Homo sapiens, UniProt O95475 114-200, L167I).
T1 sequence: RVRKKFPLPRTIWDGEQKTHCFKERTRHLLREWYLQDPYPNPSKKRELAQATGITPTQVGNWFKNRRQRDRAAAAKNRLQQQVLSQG

Assay [14] has as its target T2, SIX6 (Homo sapiens, UniProt O95475 114-200, L143V).
T2 sequence: T1 sequence with L30V, I54L

In assay [15] the target is T3, SIX6 (Homo sapiens, UniProt O95475 114-200, H141N).
T3 sequence: T1 sequence with H28N, I54L

In assay [16] the target is T4, SIX6 (Homo sapiens, UniProt O95475 114-200, T165P).
T4 sequence: T1 sequence with T52P, I54L

For assay [17], the target named is T5, SIX6 (Homo sapiens, UniProt O95475 114-200, L167M).
T5 sequence: T1 sequence with I54M

The target in assay [18] is T6, SIX6 (Homo sapiens, UniProt O95475 114-200, L143M).
T6 sequence: T1 sequence with L30M, I54L

The target in assay [19] is T7, SIX6 (Homo sapiens, UniProt O95475 114-200, L143I).
T7 sequence: T1 sequence with L30I, I54L

Assay [20] deals with T8, SIX6 (Homo sapiens, UniProt O95475 114-200, T165G).
T8 sequence: T1 sequence with T52G, I54L

Assay [21] has as its target T9, SIX6 (Homo sapiens, UniProt O95475 114-200, T139Q).
T9 sequence: T1 sequence with T26Q, I54L

Assay [22] addresses T10, SIX6 (Homo sapiens, UniProt O95475 114-200, T165A).
T10 sequence: T1 sequence with T52A, I54L

For assay [23], the target named is T11, SIX6 (Homo sapiens, UniProt O95475 114-200, L167V).
T11 sequence: T1 sequence with I54V

Assay [24] deals with T12, SIX6 (Homo sapiens, UniProt O95475 114-200).
T12 sequence: T1 sequence with I54L

Assay [25] concerns the target T13, SIX6 (Homo sapiens, UniProt O95475 114-200, T165I).
T13 sequence: T1 sequence with T52I, I54L

In assay [26] the target is T14, VENTX (Homo sapiens, UniProt O95231 78-163, R121Q).
T14 sequence: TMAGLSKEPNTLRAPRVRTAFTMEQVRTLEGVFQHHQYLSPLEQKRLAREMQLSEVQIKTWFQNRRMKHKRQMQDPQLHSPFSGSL

For assay [27], the target named is T15, VENTX (Homo sapiens, UniProt O95231 78-163, Y115F).
T15 sequence: T14 sequence with Y38F, Q44R

Assay [28] has as its target HOXA4 (Homo sapiens, UniProt Q00056 201-287, W262R).
In assay [29] the target is HOXA2 (Homo sapiens, UniProt O43364 129-215, R185T).
The target in assay [30] is HOXA4 (Homo sapiens, UniProt Q00056 201-287, R217L).
The target in another assay is PITX2 (Homo sapiens, UniProt Q99697 72-157).
Assay [31] concerns the target HOXA2 (Homo sapiens, UniProt O43364 129-215, R185K).
Assay [32] has as its target HOXA4 (Homo sapiens, UniProt Q00056 201-287).
Assay [33] addresses HOXA2 (Homo sapiens, UniProt O43364 129-215, Y150S).
Assay [34] deals with HOXA4 (Homo sapiens, UniProt Q00056 201-287, W262F).
For assay [35], the target named is HOXA2 (Homo sapiens, UniProt O43364 129-215).

Numbering of substitutions follows the chain as printed.

Our source for the binding signal values is paper PMC11006913.

Chain of HOXC9 (Homo sapiens, UniProt P31274 178-260, R193K) (P31274 178-260 R193K): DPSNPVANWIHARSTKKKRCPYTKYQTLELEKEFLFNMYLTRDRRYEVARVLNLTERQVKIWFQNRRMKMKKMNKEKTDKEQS
Chain of HOXD13 (Homo sapiens, UniProt P35453 263-343, T313R) (P35453 263-343 T313R): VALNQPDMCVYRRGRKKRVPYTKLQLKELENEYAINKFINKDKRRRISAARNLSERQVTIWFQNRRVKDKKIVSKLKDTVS
Chain of HOXB9 (Homo sapiens, UniProt P17482 171-250) (P17482 171-250): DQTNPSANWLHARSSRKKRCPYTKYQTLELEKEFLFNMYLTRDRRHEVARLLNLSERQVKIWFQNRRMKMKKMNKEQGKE
Chain of HOXC9 (Homo sapiens, UniProt P31274 178-260, R222W) (P31274 178-260 R222W): as the sequence (P31274 178-260 R193K) above, with K16R, R45W counted along it
Chain of HOXD13 (Homo sapiens, UniProt P35453 263-343, T313A) (P35453 263-343 T313A): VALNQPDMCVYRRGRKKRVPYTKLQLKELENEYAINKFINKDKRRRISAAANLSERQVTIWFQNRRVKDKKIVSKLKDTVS
Chain of ALX4 (Q9H161 200-286 Q225E): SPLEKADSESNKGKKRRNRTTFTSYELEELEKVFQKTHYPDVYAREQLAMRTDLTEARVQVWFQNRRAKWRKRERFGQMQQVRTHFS
Chain of HOXC10 (Homo sapiens, UniProt Q9NYD6 254-340) (Q9NYD6 254-340): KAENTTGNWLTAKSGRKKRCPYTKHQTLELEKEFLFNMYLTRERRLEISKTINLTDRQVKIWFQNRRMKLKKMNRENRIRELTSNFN
Chain of HOXB9 (Homo sapiens, UniProt P17482 171-250, T197M) (P17482 171-250 T197M): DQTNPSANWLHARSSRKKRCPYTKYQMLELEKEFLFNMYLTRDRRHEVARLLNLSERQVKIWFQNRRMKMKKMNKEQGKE
Chain of HOXC9 (Homo sapiens, UniProt P31274 178-260, K195R) (P31274 178-260 K195R): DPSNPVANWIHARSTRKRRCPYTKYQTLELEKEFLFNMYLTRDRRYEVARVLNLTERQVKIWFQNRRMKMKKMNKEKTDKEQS
Chain of HOXB9 (Homo sapiens, UniProt P17482 171-250, R186Q) (P17482 171-250 R186Q): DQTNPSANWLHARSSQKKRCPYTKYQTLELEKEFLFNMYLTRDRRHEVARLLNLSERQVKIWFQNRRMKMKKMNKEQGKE
Chain of HOXD13 (Homo sapiens, UniProt P35453 263-343) (P35453 263-343): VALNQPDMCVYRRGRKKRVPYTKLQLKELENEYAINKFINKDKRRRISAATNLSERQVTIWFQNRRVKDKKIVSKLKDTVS
Chain of HOXC10 (Homo sapiens, UniProt Q9NYD6 254-340, K271E) (Q9NYD6 254-340 K271E): as the sequence (Q9NYD6 254-340) above, with K18E counted along it
Chain of HOXC9 (Homo sapiens, UniProt P31274 178-260) (P31274 178-260): as the sequence (P31274 178-260 R193K) above, with K16R counted along it
Chain of HOXA2 (Homo sapiens, UniProt O43364 129-215, R185K) (O43364 129-215 R185K): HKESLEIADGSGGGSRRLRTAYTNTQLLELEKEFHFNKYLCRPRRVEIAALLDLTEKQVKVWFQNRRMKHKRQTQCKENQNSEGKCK
Chain of HOXA2 (Homo sapiens, UniProt O43364 129-215) (O43364 129-215): as the sequence (O43364 129-215 R185K) above, with K57R counted along it
Chain of HOXA2 (Homo sapiens, UniProt O43364 129-215, R185T) (O43364 129-215 R185T): as the sequence (O43364 129-215 R185K) above, with K57T counted along it
Chain of HOXA2 (Homo sapiens, UniProt O43364 129-215, Y150S) (O43364 129-215 Y150S): as the sequence (O43364 129-215 R185K) above, with Y22S, K57R counted along it
Chain of HOXA4 (Homo sapiens, UniProt Q00056 201-287, R217L) (Q00056 201-287 R217L): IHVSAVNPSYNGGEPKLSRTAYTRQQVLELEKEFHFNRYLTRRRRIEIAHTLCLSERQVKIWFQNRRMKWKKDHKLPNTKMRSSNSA
Chain of HOXA4 (Homo sapiens, UniProt Q00056 201-287, W262F) (Q00056 201-287 W262F): as the sequence (Q00056 201-287 R217L) above, with L17R, W62F counted along it
Chain of HOXA4 (Homo sapiens, UniProt Q00056 201-287) (Q00056 201-287): as the sequence (Q00056 201-287 R217L) above, with L17R counted along it
Chain of HOXA4 (Homo sapiens, UniProt Q00056 201-287, W262R) (Q00056 201-287 W262R): as the sequence (Q00056 201-287 R217L) above, with L17R, W62R counted along it

For the sequence TAATAAAA, the binding signal was 10.1 upbm affinity estimate (log intensity, higher = more binding, comparable within an allelic series) with HOXB9 [1]; 13.2 upbm affinity estimate (log intensity, higher = more binding, comparable within an allelic series) with HOXC9 [2]; 13 upbm affinity estimate (log intensity, higher = more binding, comparable within an allelic series) with HOXC10 [3]; 11.8 upbm affinity estimate (log intensity, higher = more binding, comparable within an allelic series) with ALX4; 12.6 upbm affinity estimate (log intensity, higher = more binding, comparable within an allelic series) with HOXB9 [4]; 13.2 upbm affinity estimate (log intensity, higher = more binding, comparable within an allelic series) in the assay with HOXC9 [5]. Moreover, the binding signal in the assay with HOXD13 [6] is 11.1 upbm affinity estimate (log intensity, higher = more binding, comparable within an allelic series); with HOXC9 [7] it was 13.1 upbm affinity estimate (log intensity, higher = more binding, comparable within an allelic series); in the assay with HOXD13 [8] it was 12.1 upbm affinity estimate (log intensity, higher = more binding, comparable within an allelic series); in the assay with HOXC10 [9], 12.5 upbm affinity estimate (log intensity, higher = more binding, comparable within an allelic series); with HOXD13 [10], 12.1 upbm affinity estimate (log intensity, higher = more binding, comparable within an allelic series); with HOXB9 [11], 12.2 upbm affinity estimate (log intensity, higher = more binding, comparable within an allelic series). The binding signal with HOXC9 [12] is 11.7 upbm affinity estimate (log intensity, higher = more binding, comparable within an allelic series).
Take AATAAAAT: the binding signal in the assay with HOXB9 [1] is 10 upbm affinity estimate (log intensity, higher = more binding, comparable within an allelic series); with HOXC9 [2] it was 12.7 upbm affinity estimate (log intensity, higher = more binding, comparable within an allelic series); with HOXC10 [3], 12.5 upbm affinity estimate (log intensity, higher = more binding, comparable within an allelic series); with ALX4 it was 11.1 upbm affinity estimate (log intensity, higher = more binding, comparable within an allelic series); with HOXB9 [4] it was 12.1 upbm affinity estimate (log intensity, higher = more binding, comparable within an allelic series); with HOXC9 [5], 12.7 upbm affinity estimate (log intensity, higher = more binding, comparable within an allelic series). Moreover, the binding signal with HOXD13 [6] is 10.8 upbm affinity estimate (log intensity, higher = more binding, comparable within an allelic series); with HOXC9 [7] it was 12.7 upbm affinity estimate (log intensity, higher = more binding, comparable within an allelic series); with HOXD13 [8], 11.8 upbm affinity estimate (log intensity, higher = more binding, comparable within an allelic series); in the assay with HOXC10 [9], 12 upbm affinity estimate (log intensity, higher = more binding, comparable within an allelic series); with HOXD13 [10], 11.8 upbm affinity estimate (log intensity, higher = more binding, comparable within an allelic series); in the assay with HOXB9 [11], 11.7 upbm affinity estimate (log intensity, higher = more binding, comparable within an allelic series). Also, the binding signal in the assay with HOXC9 [12] was 11.5 upbm affinity estimate (log intensity, higher = more binding, comparable within an allelic series).
Take CAGCTGCG: the binding signal was 8.53 upbm affinity estimate (log intensity, higher = more binding, comparable within an allelic series) with HOXB9 [1]; 9.16 upbm affinity estimate (log intensity, higher = more binding, comparable within an allelic series) with SIX6 [13]; 9.03 upbm affinity estimate (log intensity, higher = more binding, comparable within an allelic series) with SIX6 [14]; 9.09 upbm affinity estimate (log intensity, higher = more binding, comparable within an allelic series) in the assay with SIX6 [15]; 9 upbm affinity estimate (log intensity, higher = more binding, comparable within an allelic series) in the assay with SIX6 [16]; 9.04 upbm affinity estimate (log intensity, higher = more binding, comparable within an allelic series) with SIX6 [17]. Further, the binding signal in the assay with SIX6 [18] was 9.22 upbm affinity estimate (log intensity, higher = more binding, comparable within an allelic series); in the assay with SIX6 [19], 9.01 upbm affinity estimate (log intensity, higher = more binding, comparable within an allelic series); in the assay with SIX6 [20] it was 9.19 upbm affinity estimate (log intensity, higher = more binding, comparable within an allelic series); with HOXB9 [4] it was 8.16 upbm affinity estimate (log intensity, higher = more binding, comparable within an allelic series); with SIX6 [21] it was 9.25 upbm affinity estimate (log intensity, higher = more binding, comparable within an allelic series); with SIX6 [22], 9.08 upbm affinity estimate (log intensity, higher = more binding, comparable within an allelic series). In addition, the binding signal was 9.05 upbm affinity estimate (log intensity, higher = more binding, comparable within an allelic series) with SIX6 [23]; 9.08 upbm affinity estimate (log intensity, higher = more binding, comparable within an allelic series) with SIX6 [24]; 9.09 upbm affinity estimate (log intensity, higher = more binding, comparable within an allelic series) with SIX6 [25]; 8.31 upbm affinity estimate (log intensity, higher = more binding, comparable within an allelic series) with HOXB9 [11].
With TAATCGGA, the binding signal was 10.4 upbm affinity estimate (log intensity, higher = more binding, comparable within an allelic series) with VENTX [26] and 10.6 upbm affinity estimate (log intensity, higher = more binding, comparable within an allelic series) in the assay with VENTX [27].
Take ATTAACGA: the binding signal was 10 upbm affinity estimate (log intensity, higher = more binding, comparable within an allelic series) with HOXB9 [1]; 10.6 upbm affinity estimate (log intensity, higher = more binding, comparable within an allelic series) in the assay with HOXA4 [28]; 12.6 upbm affinity estimate (log intensity, higher = more binding, comparable within an allelic series) with HOXC9 [2]; 12.2 upbm affinity estimate (log intensity, higher = more binding, comparable within an allelic series) with HOXC10 [3]; 11.5 upbm affinity estimate (log intensity, higher = more binding, comparable within an allelic series) with VENTX [27]; 12.4 upbm affinity estimate (log intensity, higher = more binding, comparable within an allelic series) with HOXA2 [29]. For the same sequence, the binding signal was 12 upbm affinity estimate (log intensity, higher = more binding, comparable within an allelic series) with HOXA4 [30]; 12.5 upbm affinity estimate (log intensity, higher = more binding, comparable within an allelic series) with HOXC9 [5]; 10.7 upbm affinity estimate (log intensity, higher = more binding, comparable within an allelic series) with PITX2; 12.5 upbm affinity estimate (log intensity, higher = more binding, comparable within an allelic series) with HOXC9 [7]; 13.3 upbm affinity estimate (log intensity, higher = more binding, comparable within an allelic series) in the assay with HOXA2 [31]; 13.6 upbm affinity estimate (log intensity, higher = more binding, comparable within an allelic series) with HOXA4 [32]. The binding signal was 12.1 upbm affinity estimate (log intensity, higher = more binding, comparable within an allelic series) with HOXC10 [9]; 10.9 upbm affinity estimate (log intensity, higher = more binding, comparable within an allelic series) in the assay with HOXC9 [12]; 10.9 upbm affinity estimate (log intensity, higher = more binding, comparable within an allelic series) in the assay with HOXA2 [33]; 11.4 upbm affinity estimate (log intensity, higher = more binding, comparable within an allelic series) with HOXA4 [34]; 12 upbm affinity estimate (log intensity, higher = more binding, comparable within an allelic series) with HOXA2 [35].
Turning to CAATAAAC, the binding signal in the assay with HOXB9 [1] is 9.69 upbm affinity estimate (log intensity, higher = more binding, comparable within an allelic series); with HOXC9 [2], 12.5 upbm affinity estimate (log intensity, higher = more binding, comparable within an allelic series); in the assay with HOXC10 [3], 12.2 upbm affinity estimate (log intensity, higher = more binding, comparable within an allelic series); in the assay with ALX4, 10.6 upbm affinity estimate (log intensity, higher = more binding, comparable within an allelic series); with HOXA2 [29], 9.38 upbm affinity estimate (log intensity, higher = more binding, comparable within an allelic series); in the assay with HOXB9 [4], 11.8 upbm affinity estimate (log intensity, higher = more binding, comparable within an allelic series). For the same sequence, the binding signal is 12.7 upbm affinity estimate (log intensity, higher = more binding, comparable within an allelic series) in the assay with HOXC9 [5]; 10.9 upbm affinity estimate (log intensity, higher = more binding, comparable within an allelic series) in the assay with HOXD13 [6]; 12.5 upbm affinity estimate (log intensity, higher = more binding, comparable within an allelic series) with HOXC9 [7]; 11.7 upbm affinity estimate (log intensity, higher = more binding, comparable within an allelic series) in the assay with HOXA2 [31]; 12.2 upbm affinity estimate (log intensity, higher = more binding, comparable within an allelic series) with HOXD13 [8]; 11.4 upbm affinity estimate (log intensity, higher = more binding, comparable within an allelic series) in the assay with HOXC10 [9]. The binding signal with HOXD13 [10] is 11.9 upbm affinity estimate (log intensity, higher = more binding, comparable within an allelic series); with HOXB9 [11] it was 11.5 upbm affinity estimate (log intensity, higher = more binding, comparable within an allelic series); with HOXC9 [12], 11.1 upbm affinity estimate (log intensity, higher = more binding, comparable within an allelic series); in the assay with HOXA2 [33] it was 10.7 upbm affinity estimate (log intensity, higher = more binding, comparable within an allelic series); in the assay with HOXA2 [35], 9.11 upbm affinity estimate (log intensity, higher = more binding, comparable within an allelic series).
